PubChem BioAssay
Activity calls are given as the source filed them.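 The calls were made as follows, unless noted: active = inhibition at or above 50% at 10 µM; inactive = inhibition below 50%.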

Key:
[1] = inhibitors of TNFa-induced NFkB p65 translocation, primary screen, imaging, HUVEC, MLSMR starter and 10KST1 sets (AID 438;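 active = inhibition above 20% together with a positive visual image hit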;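 also: compound added about 3h40 before a 20 min TNFalpha stimulation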;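 as to inhibition: signal is the nuclear over cytoplasmic p65 intensity ratio per well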); details: HUVEC TNFa-induced p65 nuclear translocation; cell count: measured here: nuclei count (cytotoxicity indicator), at 2.08 µM; inhibition: at 2 µM, stronger effect = higher value, 0% TNFa-plus-vehicle, 100% no-TNFa wells
[2] = inhibitors of mutant huntingtin aggregation, primary screen, imaging, exon1htt(103Q)mCFP cells, high-content imaging (AID 483;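 active = visual image review flags a hit and inhibition of aggregation exceeds 20%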;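 also: compound exposure lasted 3 days before fixation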;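 as to nuclei count: percent of the per-plate median nuclei count of sample wells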); details: exon1htt(103Q)mCFP cell line, aggregate imaging, at 2 µM; inhibition of aggregation: stronger effect = higher value; nuclei count: measured here: cell count, toxicity
[3] = inhibitors of E-selectin induction by TNFa, primary screen, imaging, HUVEC, immunofluorescence, MLSMR starter and 10KST1 sets (AID 487;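 active = visually confirmed hit in the image check and inhibition above 20%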;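 as to inhibition: signal is fraction of cell area covered by stained E-selectin grains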;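 as to nuclei count: 100% = median nuclei count of all wells on the same plate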); details: HUVEC TNFalpha-induced E-selectin immunofluorescence imaging, at 2 µM; inhibition: stronger effect = higher value; nuclei count: measured here: cell number, toxicity
[4] = target: Voltage-gated potassium channel subunit beta-2 (Rattus norvegicus) (UniProt P62483); experiment: KvBeta enzyme negative modulators, primary screen, biochemical, NADPH fluorescence (AID 622;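 active = fluorescence slope higher than the sample average by over 3 SD, cut at about -0.22 in these data, passing the limit was not always enough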;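 also: slope of raw intensity against log time taken from 70 to 1610 s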); details: recombinant KvBeta, 4-cyanobenzaldehyde reduction, at 10 µM, stronger effect = higher value
Chain of Voltage-gated potassium channel subunit beta-2 (Rattus norvegicus) (P62483 whole entry, looked up): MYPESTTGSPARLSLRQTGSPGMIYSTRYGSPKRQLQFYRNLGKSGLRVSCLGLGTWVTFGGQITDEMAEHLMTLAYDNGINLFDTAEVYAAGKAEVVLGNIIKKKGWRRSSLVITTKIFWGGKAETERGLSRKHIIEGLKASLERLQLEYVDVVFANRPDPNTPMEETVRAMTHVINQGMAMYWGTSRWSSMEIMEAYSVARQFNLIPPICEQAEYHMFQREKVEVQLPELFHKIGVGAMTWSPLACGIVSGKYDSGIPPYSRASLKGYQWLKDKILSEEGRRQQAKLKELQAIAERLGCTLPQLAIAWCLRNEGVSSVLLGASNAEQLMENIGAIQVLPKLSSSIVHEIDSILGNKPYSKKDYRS

[5] = target: Voltage-gated potassium channel subunit beta-2 (Rattus norvegicus) (UniProt P62483); experiment: KvBeta positive modulators, primary screen, biochemical, NADPH fluorescence (AID 623;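 active = NADPH fluorescence slope more negative than the mean of all samples by about 3 SD, 99.7% confidence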;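 also: fluorescence intensity change per second fitted from 20 to 320 s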); details: Recombinant KvBeta, NADPH fluorescence decrease slope, 10 min; at 10 µM; stronger effect = lower value
[6] = target: Alpha-2C adrenergic receptor (Homo sapiens) (UniProt P18825); experiment: modulators of alpha2C/GIRK thallium flux, primary screen, cell-based, HEK293 alpha2C/GIRK1/2 (AID 624;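 active = fluorescence slope after compound addition differing from the mean of all screened samples at 99.7% confidence, in either direction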;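 also: slope of fluorescence ratio to pre-addition baseline per second over 15 to 24 s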); details: thallium flux BTC fluorescence, at 10 µM, actives lie on both sides
Chain of Alpha-2C adrenergic receptor (Homo sapiens) (P18825 whole entry, looked up): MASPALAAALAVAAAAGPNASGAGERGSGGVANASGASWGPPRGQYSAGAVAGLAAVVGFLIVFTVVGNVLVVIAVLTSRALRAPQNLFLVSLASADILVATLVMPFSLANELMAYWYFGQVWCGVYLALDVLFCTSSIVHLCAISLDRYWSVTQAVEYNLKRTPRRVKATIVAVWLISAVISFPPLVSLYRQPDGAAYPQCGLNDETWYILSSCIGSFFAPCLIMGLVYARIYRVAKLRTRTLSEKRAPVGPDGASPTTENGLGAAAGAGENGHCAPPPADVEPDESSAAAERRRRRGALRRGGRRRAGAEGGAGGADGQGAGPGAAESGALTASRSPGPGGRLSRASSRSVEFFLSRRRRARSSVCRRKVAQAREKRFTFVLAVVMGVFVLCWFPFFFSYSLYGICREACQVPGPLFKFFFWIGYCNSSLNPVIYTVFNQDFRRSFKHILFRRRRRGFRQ

[7] = inhibitors of Sendai virus-induced IRF3 signaling, primary screen, TLR/RLR signaling modifier project, cell-based, Sendai virus stimulus, luciferase, 10K MLSCN set (AID 602276); details: HEK293 RL24 IRF3 luciferase reporter, at 10 µM, stronger effect = higher value;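 also: firefly luciferase from ISG56 promoter only with Renilla not read in this screen; 0% = Sendai virus plus DMSO and 100% = medium plus DMSO without virus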
[8] = inhibitors of poly I:C-induced TLR3 signaling, primary screen, cell-based, poly I:C stimulus, luciferase, 10K MLSCN set (AID 602277;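 active = inhibition of the reporter signal at or above 50%; inactive = inhibition below 50%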); details: HEK293-TLR3 RL24 IRF3 luciferase reporter, at 10 µM, stronger effect = higher value

| SMILES | cell count [1] | inhibition [1] | inhibition of aggregation [2] | nuclei count [2] [%] | inhibition [3] | nuclei count [3] [%] | fluorescence slope [4] | NADPH fluorescence slope [5] | slope [6] | inhibition [7] | inhibition [8] |
| --- | --- | --- | --- | --- | --- | --- | --- | --- | --- | --- | --- |
| Fc1ccc(-n2c(Cc3ccccc3)nnc2SCc2nc(-c3cccs3)no2)cc1 | 466 | 2.5% (inactive) | 0.1% (inactive) | 86.5 | -52.5% (inactive) | 108 | -0.63 (inactive) | -4.2e-05 (inactive) | 0.00381 (inactive) | -1.69% (inactive) | 1.22% (inactive) |
| O=C1NC2=C(C(=O)CCC2)C(c2ccc3ncccc3c2)N1 (stereo not drawn) | 513 | 1.5% (inactive) | 1.9% (inactive) | 126 | -13.9% (inactive) | 116 | -0.541 (inactive) | -5e-05 (inactive) | 0.00696 (inactive) | 9.39% (inactive) | 8.99% (inactive) |
| CCOC(=O)c1sc(=NC(=O)c2ccc(OC)c(OC)c2)n(C)c1C | 642 | 10.1% (inactive) | 3.7% (inactive) | 93.8 | 47.2% (inactive) | 75.6 | -0.583 (inactive) | -2.7e-05 (inactive) | 0.00657 (inactive) | -16.4% (inactive) | -82.7% (inactive) |
| CCOC(=O)C(NC(=O)Nc1ccccc1)(OCC)C(F)(F)F (stereo not drawn) | 517 | -2.4% (inactive) | -2.5% (inactive) | 97.9 | 25% (inactive) | 89.1 | -0.639 (inactive) | 1.8e-05 (inactive) | 0.0106 (inactive) | 16.5% (inactive) | 30.2% (inactive) |
| O=C(c1c(F)cccc1F)N(Cc1ccccn1)C1CCCC1 | 521 | -11.2% (inactive) | 24.2% (inactive) | 110 | 40.9% (inactive) | 87.3 | -0.534 (inactive) | 2e-06 (inactive) | 0.00412 (inactive) | -7.47% (inactive) | -6.01% (inactive) |
| CC(C)(C)SCCNC(=O)CN1C(=O)c2ccccc2S1(=O)=O | 625 | -4.2% (inactive) | -13.2% (inactive) | 97.6 | -29.7% (inactive) | 106 | -0.499 (inactive) | -8.2e-06 (inactive) | 0.00704 (inactive) | 3.26% (inactive) | -7.98% (inactive) |
| CCOCC(=O)Nc1sc2c(c1C(=O)OCC)CCCC2 | 300 | -1.6% (inactive) | 16.6% (inactive) | 65.8 | -39.3% (inactive) | 116 | -0.347 (inactive) | -5.2e-05 (inactive) | 0.00551 (inactive) | 9.19% (inactive) | 14% (inactive) |
| COCCNC(=O)C1CCCN(c2ncccn2)C1 (stereo not drawn) | 648 | 7.5% (inactive) | 5.6% (inactive) | 100 | 98.1% (active) | 76.1 | -0.539 (inactive) | -6.8e-05 (inactive) | 0.00583 (inactive) | 14.2% (inactive) | 20.8% (inactive) |
